Test results from the supplement of paper PMC10849652.
About 7,900 targets were measured; listed, in parts, are those with a hit and a random draw of the rest. About 0.6% of all pairs of compound and target were hits. A number with no mark means an inactive call.

Key:
Experiment in all cases: log2 fold change, soluble protein after heating vs DMSO (PISA); higher = thermal stabilisation; K562 cells, 10 uM, 30 min; active = over 0.2 and 3.5 SD of the protein, either way, in both replicates (recomputed)
IRAK-1-4 Inhibitor I = compound: C1COCCN1CCN2C3=CC=CC=C3N=C2NC(=O)C4=CC(=CC=C4)[N+](=O)[O-] [IRAK-1-4 Inhibitor I]
Summary of the method: (§1)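 K562 cells at 2×10^6 cells/mL were exposed to 10 μM compound for 30 min, then aliquots were heated for 3 min across 48°C-58°C, pooled, and extracted in PBS containing 0.5% NP-40 at 4°C. The supernatant after 21,000xg for 90 min was taken as soluble protein and measured by TMTpro 16plex LC-MS/MS with channel sums equalised. Thermal stability is reported relative to control samples, with values from duplicates. Fold changes are given on a log2 scale.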

ibrutinib = compound: C=CC(=O)N1CCC[C@@H](n2nc(-c3ccc(Oc4ccccc4)cc3)c3c(N)ncnc32)C1 [ibrutinib]
Summary of the method: as §1

[1] = compound: CC(=O)c1cnc2ccc(-c3cc(Cl)c(O)c(Cl)c3)nc2c1N[C@H]1CC[C@H](CN(C)C)CC1
Summary of the method: as §1

ralimetinib = compound: CC(C)(C)Cn1c(N)nc2ccc(-c3[nH]c(C(C)(C)C)nc3-c3ccc(F)cc3)nc21 [ralimetinib]
Summary of the method: as §1

[2] = compound: CC(C)(O)CC(=O)NCCn1ccc2ncnc(Nc3ccc(Oc4cccc(C(F)(F)F)c4)c(Cl)c3)c21
Summary of the method: as §1

[3] = compound: CC(C)C1=C2N=C(C=C(N2N=C1)NCC3=CC=CC=C3)NCCCCCCN
Summary of the method: as §1

[4] = compound: CC(C)C[C@@H](C=O)NC(=O)[C@H](CC(C)C)NC(=O)[C@H](CC(C)C)NC(=O)OCc1ccccc1
Summary of the method: as §1

pinometostat = compound: CC(C)N(C[C@H]1O[C@@H](n2cnc3c(N)ncnc32)[C@H](O)[C@@H]1O)[C@H]1C[C@@H](CCc2nc3cc(C(C)(C)C)ccc3[nH]2)C1 [pinometostat]
Summary of the method: as §1

[5] = compound: CC1=C(C(CC(=O)N1)C2=CC=C(C=C2)C(F)(F)F)C(=O)NC3=C(C=C4C(=C3)C=NN4)F
Summary of the method: as §1

[6] = compound: CC1=C(C2=C(C=C1)C(=O)C3=CC=CC=C3N2CCCN)C
Summary of the method: as §1

[7] = compound: CC1=C(C=C(C=C1)NC(=O)C2=CC(=CC=C2)C(C)(C)C#N)NC3=CC4=C(C=C3)N=CN(C4=O)C
Summary of the method: as §1

[8] = compound: CC1=C(C=C(C=C1)NC(=O)C2=CC(=CC=C2)N(C)C)NC(=O)C3=CC=C(C=C3)O
Summary of the method: as §1

[9] = compound: CC1=CC=C(C=C1)SC2=C3C=C(SC3=CN=C2)C(=O)N
Summary of the method: as §1

[10] = compound: CC1=NC(=CC=C1)C2=C(N=C(N2)C(C)(C)C)C3=CC4=NC=CN=C4C=C3
Summary of the method: as §1

Nexturastat A = compound: CCCCN(Cc1ccc(C(=O)NO)cc1)C(=O)Nc1ccccc1 [Nexturastat A]
Summary of the method: as §1

vemurafenib = compound: CCCS(=O)(=O)Nc1ccc(F)c(C(=O)c2c[nH]c3ncc(-c4ccc(Cl)cc4)cc23)c1F [vemurafenib]
Summary of the method: as §1

[11] = compound: CCCS(=O)(=O)Nc1ccc(F)c(C(=O)c2c[nH]c3ncc(Cl)cc23)c1F
Summary of the method: as §1

[12] = compound: CCCc1cc(C)[nH]c(=O)c1CNC(=O)c1cc(-c2ccnc(N3CCN(C)CC3)c2)cc2c1cnn2C(C)C
Summary of the method: as §1

givinostat = compound: CCN(CC)Cc1ccc2cc(COC(=O)Nc3ccc(C(=O)NO)cc3)ccc2c1 [givinostat]
Summary of the method: as §1

barasertib = compound: CCN(CCCOc1ccc2c(Nc3cc(CC(=O)Nc4cccc(F)c4)[nH]n3)ncnc2c1)CCOP(=O)(O)O [barasertib]
Summary of the method: as §1

Sequence of UniProt O00165 (O00165 whole entry, looked up): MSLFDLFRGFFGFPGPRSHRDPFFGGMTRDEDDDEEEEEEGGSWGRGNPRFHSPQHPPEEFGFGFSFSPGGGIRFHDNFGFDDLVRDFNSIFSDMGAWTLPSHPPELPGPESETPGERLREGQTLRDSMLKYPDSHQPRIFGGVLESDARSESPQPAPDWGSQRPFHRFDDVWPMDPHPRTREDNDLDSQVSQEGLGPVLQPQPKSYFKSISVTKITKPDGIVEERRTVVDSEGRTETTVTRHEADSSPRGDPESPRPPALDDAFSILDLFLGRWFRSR
Sequence of UniProt Q06546 (Q06546 whole entry, looked up): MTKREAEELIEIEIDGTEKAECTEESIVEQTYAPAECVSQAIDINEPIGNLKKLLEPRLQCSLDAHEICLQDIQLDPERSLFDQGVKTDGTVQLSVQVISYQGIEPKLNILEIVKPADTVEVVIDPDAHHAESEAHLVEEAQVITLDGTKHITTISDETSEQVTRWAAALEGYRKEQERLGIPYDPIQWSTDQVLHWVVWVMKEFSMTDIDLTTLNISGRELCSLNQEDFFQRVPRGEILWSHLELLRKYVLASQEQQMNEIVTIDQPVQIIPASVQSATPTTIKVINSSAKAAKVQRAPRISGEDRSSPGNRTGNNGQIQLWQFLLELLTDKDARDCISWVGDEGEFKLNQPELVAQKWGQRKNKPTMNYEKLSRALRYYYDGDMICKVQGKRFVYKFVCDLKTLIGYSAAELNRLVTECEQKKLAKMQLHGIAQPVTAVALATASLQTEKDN
Sequence of UniProt Q96LB3 (Q96LB3 whole entry, looked up): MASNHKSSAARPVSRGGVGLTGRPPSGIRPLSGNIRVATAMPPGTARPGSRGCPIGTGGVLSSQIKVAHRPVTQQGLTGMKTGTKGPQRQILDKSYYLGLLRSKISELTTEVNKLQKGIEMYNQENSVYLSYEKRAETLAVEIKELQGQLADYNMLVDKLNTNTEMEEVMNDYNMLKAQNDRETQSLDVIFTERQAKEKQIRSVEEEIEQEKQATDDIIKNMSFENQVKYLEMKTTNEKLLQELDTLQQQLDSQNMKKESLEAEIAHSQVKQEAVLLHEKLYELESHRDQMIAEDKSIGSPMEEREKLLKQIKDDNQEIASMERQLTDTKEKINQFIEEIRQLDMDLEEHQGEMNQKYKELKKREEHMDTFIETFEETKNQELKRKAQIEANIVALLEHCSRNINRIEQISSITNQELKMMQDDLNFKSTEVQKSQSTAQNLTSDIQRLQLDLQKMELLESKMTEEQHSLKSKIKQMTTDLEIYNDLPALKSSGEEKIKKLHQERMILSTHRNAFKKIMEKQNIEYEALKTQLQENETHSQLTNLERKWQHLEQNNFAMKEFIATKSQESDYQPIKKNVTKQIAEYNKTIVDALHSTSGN
Sequence of UniProt Q1KMD3 (Q1KMD3 whole entry, looked up): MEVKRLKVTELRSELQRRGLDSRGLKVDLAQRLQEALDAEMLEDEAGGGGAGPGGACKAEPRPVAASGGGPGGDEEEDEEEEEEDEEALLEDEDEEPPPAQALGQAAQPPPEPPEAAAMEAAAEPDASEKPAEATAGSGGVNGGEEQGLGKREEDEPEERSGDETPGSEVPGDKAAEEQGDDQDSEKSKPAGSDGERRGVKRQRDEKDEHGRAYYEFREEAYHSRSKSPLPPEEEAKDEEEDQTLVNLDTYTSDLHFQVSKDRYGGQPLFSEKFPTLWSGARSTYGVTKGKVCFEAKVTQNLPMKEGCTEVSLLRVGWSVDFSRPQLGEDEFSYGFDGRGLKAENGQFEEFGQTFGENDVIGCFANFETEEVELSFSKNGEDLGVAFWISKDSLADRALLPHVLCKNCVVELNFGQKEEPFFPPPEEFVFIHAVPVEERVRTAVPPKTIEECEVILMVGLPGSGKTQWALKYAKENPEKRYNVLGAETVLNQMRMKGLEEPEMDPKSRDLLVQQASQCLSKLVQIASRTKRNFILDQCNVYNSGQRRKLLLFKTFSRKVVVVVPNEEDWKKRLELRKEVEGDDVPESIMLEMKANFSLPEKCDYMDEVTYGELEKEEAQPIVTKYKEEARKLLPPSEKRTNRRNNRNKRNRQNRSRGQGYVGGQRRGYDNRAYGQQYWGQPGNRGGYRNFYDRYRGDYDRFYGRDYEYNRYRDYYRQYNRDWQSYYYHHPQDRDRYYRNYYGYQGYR
Sequence of UniProt Q96I24 (Q96I24 whole entry, looked up): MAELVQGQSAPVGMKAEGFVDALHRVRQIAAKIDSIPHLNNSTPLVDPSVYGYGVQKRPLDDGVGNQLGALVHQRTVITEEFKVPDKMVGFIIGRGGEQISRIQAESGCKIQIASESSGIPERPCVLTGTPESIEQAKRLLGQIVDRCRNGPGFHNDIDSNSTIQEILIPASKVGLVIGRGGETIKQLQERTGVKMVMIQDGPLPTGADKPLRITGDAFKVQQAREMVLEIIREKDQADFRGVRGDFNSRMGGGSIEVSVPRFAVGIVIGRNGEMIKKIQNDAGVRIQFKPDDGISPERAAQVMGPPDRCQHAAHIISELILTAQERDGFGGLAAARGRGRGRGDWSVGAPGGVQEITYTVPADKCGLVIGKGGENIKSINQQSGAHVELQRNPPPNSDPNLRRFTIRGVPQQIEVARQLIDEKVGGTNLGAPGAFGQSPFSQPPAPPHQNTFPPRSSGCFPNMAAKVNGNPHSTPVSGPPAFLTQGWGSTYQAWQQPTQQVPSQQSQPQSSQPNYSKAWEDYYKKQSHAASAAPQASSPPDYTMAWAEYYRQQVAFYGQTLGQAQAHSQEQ
Sequence of UniProt Q92522 (Q92522 whole entry, looked up): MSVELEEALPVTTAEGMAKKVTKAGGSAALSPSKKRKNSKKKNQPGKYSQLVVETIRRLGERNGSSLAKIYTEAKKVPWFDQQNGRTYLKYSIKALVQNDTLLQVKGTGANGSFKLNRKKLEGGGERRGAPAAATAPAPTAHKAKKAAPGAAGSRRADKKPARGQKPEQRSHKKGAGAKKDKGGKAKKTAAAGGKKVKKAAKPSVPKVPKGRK
Sequence of UniProt O15228 (O15228 whole entry, looked up): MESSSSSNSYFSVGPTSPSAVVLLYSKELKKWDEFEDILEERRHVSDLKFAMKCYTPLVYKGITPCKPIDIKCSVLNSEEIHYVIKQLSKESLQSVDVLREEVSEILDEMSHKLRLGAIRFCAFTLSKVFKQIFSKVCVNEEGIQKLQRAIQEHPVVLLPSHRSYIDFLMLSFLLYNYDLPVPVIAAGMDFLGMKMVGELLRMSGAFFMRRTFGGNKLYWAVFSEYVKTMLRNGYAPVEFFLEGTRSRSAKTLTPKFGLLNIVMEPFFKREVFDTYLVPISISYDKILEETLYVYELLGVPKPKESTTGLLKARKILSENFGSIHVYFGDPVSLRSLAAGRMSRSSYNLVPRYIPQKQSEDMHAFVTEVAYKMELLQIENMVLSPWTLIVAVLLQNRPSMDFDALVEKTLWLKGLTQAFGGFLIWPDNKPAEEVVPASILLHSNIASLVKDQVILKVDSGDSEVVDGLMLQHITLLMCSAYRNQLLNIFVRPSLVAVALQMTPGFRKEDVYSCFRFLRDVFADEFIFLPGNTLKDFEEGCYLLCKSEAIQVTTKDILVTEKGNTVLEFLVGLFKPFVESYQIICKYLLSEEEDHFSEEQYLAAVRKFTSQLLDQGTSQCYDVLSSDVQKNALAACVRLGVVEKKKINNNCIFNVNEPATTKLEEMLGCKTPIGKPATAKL
Sequence of UniProt P09211 (P09211 whole entry, looked up): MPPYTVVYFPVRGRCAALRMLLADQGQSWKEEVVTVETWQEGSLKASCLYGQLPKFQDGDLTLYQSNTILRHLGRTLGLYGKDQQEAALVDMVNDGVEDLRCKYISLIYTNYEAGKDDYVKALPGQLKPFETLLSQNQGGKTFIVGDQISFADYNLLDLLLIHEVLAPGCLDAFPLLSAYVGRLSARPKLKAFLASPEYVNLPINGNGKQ
Sequence of UniProt P07910 (P07910 whole entry, looked up): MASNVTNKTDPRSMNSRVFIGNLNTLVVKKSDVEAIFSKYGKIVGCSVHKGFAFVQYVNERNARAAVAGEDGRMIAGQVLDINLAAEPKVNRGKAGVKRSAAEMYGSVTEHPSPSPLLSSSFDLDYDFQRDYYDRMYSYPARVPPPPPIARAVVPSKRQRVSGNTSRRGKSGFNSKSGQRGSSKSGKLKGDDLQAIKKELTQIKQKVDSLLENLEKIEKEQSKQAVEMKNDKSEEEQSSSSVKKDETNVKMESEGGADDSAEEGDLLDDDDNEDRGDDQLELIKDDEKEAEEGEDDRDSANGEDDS
Sequence of UniProt P55795 (P55795 whole entry, looked up): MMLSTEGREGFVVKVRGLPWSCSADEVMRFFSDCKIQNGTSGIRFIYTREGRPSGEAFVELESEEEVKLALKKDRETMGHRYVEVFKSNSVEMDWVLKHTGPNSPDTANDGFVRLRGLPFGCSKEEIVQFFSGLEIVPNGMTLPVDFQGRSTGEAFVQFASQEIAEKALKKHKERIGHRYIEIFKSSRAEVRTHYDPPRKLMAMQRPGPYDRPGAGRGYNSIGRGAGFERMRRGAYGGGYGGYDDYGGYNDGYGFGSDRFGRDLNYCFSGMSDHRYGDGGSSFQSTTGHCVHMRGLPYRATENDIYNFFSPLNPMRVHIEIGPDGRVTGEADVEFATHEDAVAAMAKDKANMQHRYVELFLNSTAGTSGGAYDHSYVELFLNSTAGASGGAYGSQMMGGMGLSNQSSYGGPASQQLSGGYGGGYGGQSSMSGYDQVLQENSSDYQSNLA
Sequence of UniProt Q9H0R8 (Q9H0R8 whole entry, looked up): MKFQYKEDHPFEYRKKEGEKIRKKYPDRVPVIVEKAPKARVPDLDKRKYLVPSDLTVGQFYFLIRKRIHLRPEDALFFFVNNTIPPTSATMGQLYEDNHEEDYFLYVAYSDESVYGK
Sequence of UniProt Q9Y680 (Q9Y680 whole entry, looked up): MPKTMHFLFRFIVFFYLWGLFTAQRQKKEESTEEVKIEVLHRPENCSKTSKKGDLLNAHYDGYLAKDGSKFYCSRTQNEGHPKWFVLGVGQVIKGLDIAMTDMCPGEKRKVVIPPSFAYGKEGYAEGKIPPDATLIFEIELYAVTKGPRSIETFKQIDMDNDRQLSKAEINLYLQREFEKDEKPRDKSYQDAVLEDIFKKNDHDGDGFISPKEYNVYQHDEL

Row | Target | log2 fold change (IRAK-1-4 Inhibitor I) | log2 fold change (ibrutinib) | log2 fold change [1] | log2 fold change (ralimetinib) | log2 fold change [2] | log2 fold change [3] | log2 fold change [4] | log2 fold change (pinometostat) | log2 fold change [5] | log2 fold change [6] | log2 fold change [7] | log2 fold change [8] | log2 fold change [9] | log2 fold change [10] | log2 fold change (Nexturastat A) | log2 fold change (vemurafenib) | log2 fold change [11] | log2 fold change [12] | log2 fold change (givinostat) | log2 fold change (barasertib)
1 | HNRNPK isoform 2 (UniProt P61978) | -0.014 | -0.014 | -0.161 | -0.054 | -0.025 | -0.283 (active) | 0.003 | -0.033 | 0.005 | -0.062 | 0.034 | 0.004 | -0.003 | 0.075 | 0.022 | 0.048 | 0.048 | -0.031 | 0.063 | 0.024
2 | GNPAT (UniProt O15228) | 0.026 | -0.007 | -0.017 | 0.02 | -0.053 | -0.018 | -0.014 | -0.018 | 0.004 | 0.024 | -0.03 | -0.046 | 0.007 | 0 | -0.039 | 0.023 | 0.045 | 0.03 | 0.022 | 0.044
3 | GLCCI1 (UniProt Q86VQ1) | 0.062 | 0.013 | -0.131 | 0.001 | -0.012 | 0.075 | 0.017 | -0.03 | 0.098 | -0.013 | 0.037 | 0.104 | -0.029 | 0.028 | 0 | -0.007 | -0.035 | 0.033 | 0.045 | -0.075
4 | GABARAPL1 isoform 2 (UniProt Q9H0R8) | 0.031 | -0.057 | -0.065 | -0.003 | -0.024 | -0.369 (active) | 0.092 | -0.044 | -0.047 | 0.023 | -0.008 | 0.003 | 0.006 | 0.002 | -0.013 | -0.016 | -0.025 | -0.007 | 0.044 | 0.021
5 | GSTP1 (UniProt P09211) | 0.12 | -0.038 | -0.074 | -0.021 | -0.015 | 0.016 | -0.023 | -0.026 | -0.004 | 0.03 | 0.006 | -0.003 | 0.008 | 0.008 | -0.108 | 0.022 | -0.006 | -0.1 | -0.019 | 0.023
6 | GTF3C4 (UniProt Q9UKN8) | -0.002 | 0.032 | -0.051 | -0.045 | 0.035 | 0.038 | 0.035 | 0 | -0.047 | -0.041 | -0.025 | -0.027 | 0.038 | 0.008 | -0.052 | 0.032 | 0.045 | 0.033 | -0.007 | 0.003
7 | H1FX (UniProt Q92522) | -0.171 | 0.077 | 0.231 | 0.204 | 0.031 | 0.13 | 0.09 | 0.246 | 0.02 | -0.718 (active) | 0.081 | -0.059 | -0.106 | -0.222 | 0.278 | -0.083 | -0.077 | 0.176 | -0.034 | -0.129
8 | GABPA (UniProt Q06546) | -0.004 | -0.014 | -0.054 | 0.001 | -0.107 | -0.243 | -0.013 | -0.007 | -0.043 | -0.175 | -0.007 | -0.011 | 0.064 | 0.039 | 0.008 | 0.062 | 0.09 | -0.004 | 0.17 | 0.022
9 | HNRNPUL2 (UniProt Q1KMD3) | -0.033 | -0.022 | -0.014 | -0.033 | 0.024 | 0.117 | 0.054 | 0.107 | -0.009 | 0.023 | 0.009 | 0.008 | -0.074 | -0.032 | 0.109 | -0.047 | -0.027 | -0.002 | 0.047 | -0.027
10 | HNRNPH2 (UniProt P55795) | -0.081 | -0.024 | -0.134 | 0.137 | -0.067 | -0.345 (active) | 0.124 | 0 | 0.193 | -0.104 | 0.064 | -0.027 | 0.079 | 0.058 | 0.044 | 0.048 | 0.208 | 0.095 | 0.109 | 0.014
11 | IFT74 (UniProt Q96LB3) | 0.067 | 0.146 | 0.02 | 0.27 | -0.095 | 0.191 | 0.076 | -0.024 | -0.085 | 0.071 | -0.086 | -0.044 | -0.01 | -0.084 | 0.746 (active) | -0.059 | 0.005 | -0.007 | 0.26 | -0.037
12 | FKBP7 (UniProt Q9Y680) | 0.018 | 0.033 | -0.031 | -0.033 | 0.017 | 0.055 | -0.005 | -0.059 | -0.029 | -0.022 | -0.052 | 0.001 | -0.034 | -0.074 | 0.002 | -0.031 | -0.097 | -0.025 | 0.002 | 0.044
13 | HNRNPC isoform 2 (UniProt P07910) | -0.332 | 0.043 | -0.365 | 0.106 | 0.195 | -0.197 | 0.281 | 0.238 | -0.01 | -0.629 | 0.276 | -0.074 | -0.349 | -0.045 | 0.449 | -0.055 | -0.191 | 0.028 | 0.241 | -0.095
14 | HAX1 (UniProt O00165) | -0.017 | -0.036 | -0.07 | 0.026 | -0.156 | -0.498 (active) | 0.045 | 0.107 | 0.047 | 0.065 | -0.018 | -0.101 | 0.03 | -0.058 | 0.066 | -0.012 | 0.082 | 0.045 | 0.009 | 0.046
15 | GCC2 (UniProt Q8IWJ2) | -0.046 | -0.023 | 0.105 | 0.131 | 0 | -0.075 | 0.111 | 0.198 | 0.085 | -0.091 | -0.004 | -0.012 | -0.016 | -0.031 | 0.322 (active) | 0.025 | 0.01 | 0.073 | 0.05 | -0.037
16 | FUBP3 (UniProt Q96I24) | -0.002 | -0.002 | -0.054 | 0.023 | -0.083 | 0.15 | 0.036 | -0.017 | -0.022 | 0.387 (active) | 0.021 | -0.018 | 0.01 | 0.122 | -0.114 | 0.035 | 0.018 | -0.059 | -0.023 | -0.012
